About 83,000 compounds went through this panel and 20% of them were active in at least one assay; those are over-represented in the sample as a whole.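 Cells were grown in 96-well plates and exposed to the test compound at a single concentration for 48 hours; results are reported as percent growth, with values below 10 considered active.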 Active and inactive are the calls of the source.
Experiments:
Assay in all cases: NCI-60 one-dose screen, 48 h (100 = growth as untreated, 0 = no growth, -100 = all killed)
Conditions in all cases: 10 µM unless noted
[1] = test system: NCI-H23 lung
[2] = test system: NCI-H226 lung
[3] = test system: NCI-H322M lung
[4] = test system: HOP-62 NSCLC
[5] = test system: NCI-H460 lung
[6] = test system: HOP-92 NSCLC
[7] = test system: NCI-H522 lung
[8] = test system: A549/ATCC NSCLC
[9] = test system: 786-0 renal
[10] = test system: COLO 205 colon
[11] = test system: DU-145 prostate
[12] = test system: K-562 leukemia
[13] = test system: MALME-3M melanoma
[14] = test system: MDA-MB-231 breast
[15] = test system: RXF 393 renal
[16] = test system: SF-268 CNS
[17] = test system: SF-295 CNS
[18] = test system: SF-539 CNS
[19] = test system: UACC-257 melanoma
[20] = test system: M14 melanoma

Measured: growth

CN1C(=O)/C(=C/c2cn(-c3ccccc3)nc2-c2ccccc2)SC1=S
inactive: [1] 95.4% | [2] 98.3% | [3] 107% | [4] 97.9% | [5] 101% | [6] 51.4% | [7] 90.2% | [8] 102% | [9] 107% | [10] 124% | [11] 105% | [12] 92.6% | [13] 114% | [14] 92.8% | [15] 110% | [16] 104% | [17] 89.6% | [18] 99.5% | [19] 106% | [20] 103%

O=C(CCCCCCN1CC(=O)N2[C@H](c3cc(Br)cs3)c3[nH]c4ccccc4c3C[C@H]2C1=O)NO
inactive: [1] 50.4% | [2] 79.9% | [3] 38.5% | [4] 41.8% | [5] 35.1% | [6] 18.2% | [7] 20.5% | [8] 61.1% | [9] 76.9% | [10] 42.6% | [11] 29.1% | [12] 10.2% | [13] 18.6% | [14] 44% | [15] 18.7% | [16] 66.8% | [17] 45.8% | [18] 43.3% | [19] 27.7% | [20] 37.2%

Cc1noc(C)c1C(=O)OCc1coc2ccccc2c1=O
inactive: [1] 71.3% | [2] 84.9% | [3] 96.2% | [4] 87.5% | [5] 83.8% | [6] 27.4% | [8] 89.5% | [9] 55.4% | [10] 66.6% | [11] 27.8% | [12] 36.5% | [13] 51.4% | [14] 61.2% | [15] 76.5% | [16] 79.8% | [17] 104% | [18] 68.5% | [19] 72.2% | [20] 69.1%
active: [7] -15.4%

Cn1c(-c2ccc(Br)cc2)c(O)c(=O)c2c(F)cccc21
inactive: [1] 48.4% | [2] 62.9% | [3] 53.5% | [4] 34% | [5] 20.5% | [6] 137% | [7] 54% | [8] 45.9% | [9] 42.7% | [11] 54.4% | [12] 100% | [13] 55.2% | [14] 54.5% | [15] 66.1% | [16] 47% | [17] 48.4% | [18] 57.4% | [19] 71.4% | [20] 50.6%
active: [10] 7.68%

COc1ccc2nc3ccc(OC)cc3c(SCCCN)c2c1
inactive: [1] 74.5% | [2] 97.8% | [3] 114% | [4] 79.8% | [5] 110% | [6] 43.6% | [7] 57.7% | [8] 79.6% | [9] 49% | [10] 48.9% | [11] 19.8% | [13] 95% | [14] 102% | [15] 49.1% | [16] 94.1% | [17] 95.9% | [18] 108% | [19] 105% | [20] 81%
active: [12] -33.6%

CCCCCOc1ccc(C(=O)/C(Br)=C/C(=O)O)cc1
inactive: [1] 91.9% | [2] 106% | [3] 104% | [4] 214% | [5] 103% | [6] 99.2% | [7] 89.2% | [8] 104% | [9] 98.8% | [10] 105% | [11] 106% | [12] 60.1% | [13] 130% | [14] 109% | [15] 95.2% | [16] 97.5% | [17] 112% | [18] 100% | [19] 106% | [20] 56.8%

N#Cc1cnc(NCCc2ccncc2)nc1-n1cnc2ccccc21
inactive: [1] 76% | [2] 68.7% | [3] 35% | [4] 77.3% | [5] 39.5% | [6] 95.7% | [7] 55.8% | [8] 53.5% | [9] 40.3% | [10] 72.1% | [11] 51.9% | [12] 60.9% | [13] 69% | [14] 76.2% | [15] 52.7% | [16] 53% | [17] 75.1% | [18] 61.3% | [19] 102% | [20] 47.9%

CCOC(=O)c1c(C)nc2c(c1N)CC(=O)N2Cc1cc(F)cc(Cl)c1
inactive: [1] 81.8% | [2] 89.1% | [3] 107% | [4] 89.7% | [5] 98.1% | [6] 78.1% | [7] 66.8% | [8] 82.8% | [9] 88.2% | [10] 121% | [11] 94.5% | [12] 95.2% | [13] 108% | [14] 87.5% | [15] 92.4% | [16] 95.8% | [17] 85.9% | [18] 94.2% | [19] 82% | [20] 101%

CNc1nc(S(=O)c2ccc(C#N)cc2)nc2ccccc12 (stereo not given)
inactive: [1] 78.4% | [2] 81.1% | [3] 99.6% | [4] 98.5% | [5] 85.2% | [6] 75% | [7] 50.3% | [8] 90.1% | [9] 97.5% | [10] 91.6% | [11] 40.6% | [12] 24.9% | [13] 54.8% | [14] 54.8% | [15] 62.9% | [16] 87.8% | [17] 99.5% | [18] 92% | [19] 85.3% | [20] 71.5%

O=C1/C(=C/c2ccc(-c3ccc(Br)cc3)o2)SC(=S)N1CCc1ccc(O)cc1
inactive: [1] 75.8% | [2] 90.2% | [3] 84.5% | [4] 90.6% | [5] 60.3% | [6] 60% | [7] 13.7% | [8] 67.5% | [11] 15.7% | [13] 73.5% | [14] 82.9% | [15] 80.5% | [16] 44.4% | [17] 100% | [18] 86.5% | [19] 77.4% | [20] 50.9%
active: [9] 5.73% | [10] -27.8% | [12] 3.25%

COc1ccc2c(c1)c(-c1noc(C(=O)c3cn(C)c4ccc(Br)cc34)n1)cn2C
inactive: [1] 99.3% | [2] 93.8% | [3] 97% | [4] 93.9% | [5] 105% | [6] 108% | [7] 76.9% | [8] 84.5% | [9] 112% | [10] 110% | [11] 113% | [12] 88% | [13] 93.9% | [14] 103% | [15] 114% | [16] 99.2% | [17] 117% | [18] 101% | [19] 92.7% | [20] 97%

CCCCCCC1(C)NCCO1 (stereo not given)
inactive: [1] 99.1% | [2] 103% | [3] 87.3% | [4] 105% | [5] 106% | [6] 102% | [7] 100% | [8] 99.4% | [9] 102% | [10] 102% | [11] 111% | [12] 104% | [13] 105% | [14] 104% | [15] 118% | [16] 93.6% | [17] 102% | [18] 110% | [19] 99% | [20] 104%

COC(=O)CCC(=O)C(=O)OC
inactive: [3] 10.2% [10 mM] | [4] 11.3% [10 mM] | [8] 26% [10 mM] | [10] 79.8% [10 mM] | [11] 10.6% [10 mM] | [13] 42.4% [10 mM] | [14] 35.5% [10 mM] | [17] 30.2% [10 mM]
active: [1] 0.491% [10 mM] | [2] -14.9% [10 mM] | [5] 7.63% [10 mM] | [6] -16% [10 mM] | [7] -63.9% [10 mM] | [9] 5.84% [10 mM] | [12] 7.9% [10 mM] | [15] -8.87% [10 mM] | [16] -10.3% [10 mM] | [18] 4.1% [10 mM] | [19] -15.1% [10 mM] | [20] 7.27% [10 mM]

CC1=Nc2cnc(Nc3ccc(OCCN4CCCC4)cc3)nc2Nc2ccccc21
inactive: [1] 80.4% | [2] 77.8% | [3] 44.6% | [4] 86.4% | [5] 64.2% | [6] 43.2% | [7] 73.9% | [8] 86.5% | [9] 54% | [10] 72.2% | [11] 56.1% | [12] 39.6% | [13] 68% | [14] 59.7% | [15] 36% | [16] 63.9% | [17] 85.6% | [18] 68.6% | [19] 89.3% | [20] 52.6%

CCN1C(=O)N(CC)C2C1NN=c1s/c(=C\c3cccc([N+](=O)[O-])c3)c(=O)n12 (stereo not given)
inactive: [1] 36.4% | [2] 58.2% | [3] 45.5% | [4] 40% | [6] 55.2% | [8] 20.2% | [9] 25% | [12] 10.5% | [13] 47.4% | [14] 12.4% | [15] 31.4% | [16] 54% | [17] 15% | [19] 59.7% | [20] 12.2%
active: [5] 5.14% | [7] -4.92% | [10] 1.16% | [11] 8.55% | [18] -4.28%

CC1(C)CC2=C3C=C[C@@H]4[C@@]5(C)CCC(=O)C(C)(C)[C@@H]5CC[C@@]4(C)[C@]3(C)CC[C@@]2(C(=O)O)CC1=O
inactive: [1] 71.6% | [2] 53% | [3] 59.7% | [4] 76% | [5] 76.7% | [6] 25.8% | [7] 65.1% | [8] 48.3% | [9] 31.7% | [10] 68.6% | [11] 97.2% | [12] 92.1% | [13] 39.1% | [14] 75.3% | [15] 54.8% | [16] 53.3% | [17] 75.3% | [18] 65.7% | [19] 43.2% | [20] 46.8%

— PubChem BioAssay (NCI)
